Data taken from PubChem BioAssay (EPA / NIEHS).
Inconclusive results are not listed. The source made the active and inactive calls. Rule for the calls: active = hit-call score of the fitted dose curve at least 0.9, where 1 is the maximum; inconclusive = response in the unintended direction; inactive = score below 0.9.

Biological target: Nuclear receptor subfamily 1 group I member 2 (Homo sapiens) (UniProt O75469)
Assay: ATG_PXR_TRANS: Attagene TRANS-FACTORIAL HepG2 Assay for human Pregnane X Receptor (PXR) (AID 2283008)
Method in brief: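 Multiplexed TRANS reporter panel in HepG2; this component tracks PXR-Gal4-driven reporter mRNA after 24 h dosing, measured by RT-PCR with capillary electrophoresis fluorescence, fitted against DMSO.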

Nuclear receptor subfamily 1 group I member 2 (Homo sapiens), sequence (O75469 whole entry, looked up): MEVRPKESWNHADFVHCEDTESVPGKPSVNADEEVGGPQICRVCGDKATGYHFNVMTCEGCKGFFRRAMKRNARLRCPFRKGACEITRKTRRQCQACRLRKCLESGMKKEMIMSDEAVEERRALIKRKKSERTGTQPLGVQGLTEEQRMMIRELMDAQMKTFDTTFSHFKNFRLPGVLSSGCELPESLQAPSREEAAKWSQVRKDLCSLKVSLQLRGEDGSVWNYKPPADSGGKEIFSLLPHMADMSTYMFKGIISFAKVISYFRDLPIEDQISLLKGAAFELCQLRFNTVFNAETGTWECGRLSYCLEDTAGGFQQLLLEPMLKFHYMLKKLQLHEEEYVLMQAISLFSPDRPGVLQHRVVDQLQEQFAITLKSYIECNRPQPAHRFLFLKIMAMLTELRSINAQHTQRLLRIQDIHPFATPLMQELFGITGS

SMILES	AC50	outcome
CCCCCCC(=O)c1ccccc1	59.2 µM (active)	–
CCC(C)S (centres undefined)	–	inactive
Cc1cc(C)nc(NS(=O)(=O)c2ccc(N)cc2)n1	–	inactive
CCOC(=O)COC(=O)c1cc(Oc2ccc(C(F)(F)F)cc2Cl)ccc1[N+](=O)[O-]	22.2 µM (active)	–
CC(C)c1ccccc1O	–	inactive
O=C1OC(=O)c2c(Br)c(Br)c(Br)c(Br)c21	–	inactive
Cc1cc(CCC(=O)OCCOCCOCCOC(=O)CCc2cc(C)c(O)c(C(C)(C)C)c2)cc(C(C)(C)C)c1O	23.3 µM (active)	–
NCc1ccco1	–	inactive
O=c1c(O)c(-c2ccc(O)cc2)oc2cc(O)cc(O)c12	–	inactive
Nc1ccc(NCCO)c([N+](=O)[O-])c1	–	inactive
CCCSc1ccc2nc(NC(=O)OC)[nH]c2c1	–	inactive
Oc1c(Cl)cc(Cl)c(Cl)c1Cc1c(O)c(Cl)cc(Cl)c1Cl	5.79 µM (active)	–
Cc1[nH]c(=O)c(C#N)cc1-c1ccncc1	–	inactive
CC(C)=CCCC(C)CC(=O)O (centres undefined)	–	inactive
CCOC(=O)[C@@H](C)Oc1ccc(Oc2nc3ccc(Cl)cc3o2)cc1	–	inactive
CCCC(=O)OC(C)(C)Cc1ccccc1	–	inactive
Cc1cccc(Nc2ccccc2)c1	–	inactive
N#Cc1ccc(CC(=O)c2cccc(C(F)(F)F)c2)cc1	5.99 µM (active)	–
CCO/C=C1\N=C(c2ccccc2)OC1=O	–	inactive
O=C1CCCC=CCCCCCCCCCC1	10.3 µM (active)	–
CC/C=C\CC/C=C/CO	–	inactive
CCCCCCCCSCCO	–	inactive
CC(Oc1cc(Cl)ccc1Cl)C(=O)O (centres undefined)	–	inactive
COCCOC(=O)c1ccccc1C(=O)OCCOC	–	inactive
